Data from publication PMC8769072, “Proteome‐scale mapping of binding sites in the unstructured regions of the human proteome” (Molecular Systems Biology, 2022).

B1: NPM3, O75607 (peptide)
chain: VELAPILPAKKQGGRP
B2: ZNF516, Q92618 (peptide)
chain: APPLPPREPPSKAAQE
B3: C6orf132, Q5T0Z8 (peptide)
chain: MLGPAIPPKATPEPAI
B4: ADNP, Q9H2P0 (peptide)
chain: ESVAYHAQNNPPVPPK
B5: PPARGC1B, Q86YN6 (peptide)
chain: PSAPQLPPRDSPRALM
B6: IL31RA, Q8NI17 (peptide)
chain: ELPVSPEIPPRKSQYL
B7: WDR83, Q9BRX9 (peptide)
chain: PRPPELPQKRLKTLDA
B8: ATXN1L, P0C7T5 (peptide)
chain: SQEALPPKKRDLPVTS
B9: ZNF804A, Q7Z570 (peptide)
chain: NTQPPLPFKEAHVSGH
B10: IRS4, O14654 (peptide)
chain: NDNSEYVPMLPGKFLG
B11: KIAA1522, Q9P206 (peptide)
chain: PTLPPKGLAGPPASPG
B12: HDLBP, Q00341 (peptide)
chain: FPPLPEKAAALESAQE
B13: SCIMP, Q6UWF3 (peptide)
chain: NVLNESPVQLPPLPPR
B14: BICRA, Q9NZM4 (peptide)
chain: TQPPPHLPTKLVIRHG
B15: SATB1, Q01826 (peptide)
chain: GPRLPPRQPTVASPAE
B16: NCF4, Q15080 (peptide)
chain: SSALAATLPTLPAKVY
B17: KCNJ3, P48549 (peptide)
chain: ADLPPKLQKMAGGAAR
B18: DAB2IP, Q5VWQ8 (peptide)
chain: IEAKDLPAKKKYLAEL
B19: ADD3, Q9UEY8 (peptide)
chain: TPPPPSMPHKERYFDR
B20: IVL, P07476 (peptide)
chain: VQDIQPALPTKGEVLL
B21: EIF3G, O75821 (peptide)
chain: PLPPPKEVINGNIKTV
B22: SNX30, Q5VWJ9 (peptide)
chain: PPLPEKFVVKGVVDRF
B23: SH2B1, Q9NRF2 (peptide)
chain: SMELLPPELPPRIPIE
B24: FAM110B, Q8TC76 (peptide)
chain: LKAIPASSSAPPLPPK
B25: CTTNBP2, Q8WZ74 (peptide)
chain: SSSPQLPPKPSIDLTV
B26: NUAK2, Q9H093 (peptide)
chain: IPASPGQAAPLLPKKG
B27: FAM205A, Q6ZU69 (peptide)
chain: PQLLPKTSPQSAPPSS
B28: MYO9A, B2RTY4 (peptide)
chain: SSSAHLPPKDRPVTVF
B29: MTCL1, Q9Y4B5 (peptide)
chain: LMDISPFLPEKGLPST
B30: TNRC6A, Q8NDV7 (peptide)
chain: ELWKVPLPPKNITAPS
B31: DTX1, Q86Y01 (peptide)
chain: GVPALPVKNLNGTGPV

target: CRK 124-198, P46108
Sequence (P46108 124-198): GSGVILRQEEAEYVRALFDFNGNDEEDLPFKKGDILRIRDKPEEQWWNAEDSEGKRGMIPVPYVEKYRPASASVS

Selected by phage display, active:
B1 confidence 4, B2 confidence 2, B3 confidence 3, B4 confidence 2, B5 confidence 2, B6 confidence 2, B7 confidence 4, B8 confidence 3, B9 confidence 4, B10 confidence 3, B11 confidence 3, B12 confidence 3, B13 confidence 3, B14 confidence 3, B15 confidence 2, B16 confidence 2, B17 confidence 4, B18 confidence 2, B19 confidence 2, B20 confidence 4, B21 confidence 3, B22 confidence 3, B23 confidence 4, B24 confidence 4, B25 confidence 2, B26 confidence 2, B27 confidence 4, B28 confidence 2, B29 confidence 3, B30 confidence 3, B31 confidence 3
